Assay outcomes: PubChem, National Center for Advancing Translational Sciences (NCATS)
Most compounds without a hit are left out; they make up all but 7.1% or so of the library.
p53 reactivator: restores transcriptional activity of mutant p53; actives 0.063% (n = 320,000); H1299 p53-A138V BP100-luciferase reporter, luminescence, 24 h; Potency, µM (highest dose often 92.2 µM), without a hit: at the highest dose activity change, positive = activation, hits mostly activators; note: % of control where 0% means no effect; nearly all actives have a fitted effect of over 45% in size
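p53-null H1299 cells stably carrying temperature-sensitive p53-A138V and a BP100-luciferase reporter were pinned with compounds (4-point, 1:5 series) and held 24 hrs at 37 deg C. Luminescence was read 10 min after detection reagent.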
MCF10A rerep: DNA re-replication induction in MCF 10a cells; MCF 10A DNA re-replication, Hoechst nuclear intensity, 48 h; Potency, µM (top dose mostly 46.1 µM), inactives show top-dose activity, positive = re-replication, usual class: activators; actives 2.9% (n = 350,000); note: % of control where 0% means no effect; nearly all actives have a fitted effect of over 50% in size
ELG1 genotoxic: inducers of genotoxicity in HEK293T ELG1-luciferase cells; HEK293T ELG1-luciferase reporter, luminescence, 16 h; Potency, µM (doses to about 46 µM), for the others: at the top dose activity change, positive = activation, hits mostly activators; actives 1.3% (n = 330,000); note: % of control where 0% means no effect; nearly all actives have a fitted effect of over 60% in size
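HEK293T cells expressing luciferase-tagged ELG1 were treated with compound or DMSO for 16 hr at 37°C. Luciferase activity was then read after 30 min with ONE-Glo at room temperature; rising signal flags genetic stress.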
SW480 rerep: induces DNA re-replication in SW480 colon adenocarcinoma cells | actives 1.8% (n = 340,000) | Potency, µM (highest dose often 46.1 µM), without a hit: top-dose re-replication activation, usual class: activators | SW480 DNA re-replication, Hoechst DNA content imaging, 48 h | AID 624297; note: % of control where 0% means no effect; nearly all actives have a fitted effect of over 55% in size
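250 cells/well; 23 nL cpd via pin tool; 48 hr, 37 C, 5% CO2; Hoechst 40 min; imager read of total nuclear intensity, ex 405/em 500-530 nm.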
A-T KAP1 phos: candidate therapy for ataxia-telangiectasia; Potency, µM (highest dose often 57.5 µM), for inactives: top-dose activation, usual class: activators; F2112 A-T fibroblasts, KAP-1 phosphorylation AlphaLISA; neocarzinostatin DNA damage 30 min before lysis; actives 0.19% (n = 320,000); AID 485349; note: % of control where 0% means no effect; nearly all actives have a fitted effect of over 45% in size
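hTERT-immortalized A-T patient fibroblasts (F2112), 500 cells/well in OPTI-MEM, 1% FBS, got compounds for 60 min, then NCS for 30 min at 37C. Lysates were then assayed for phospho-KAP-1 by AlphaLISA (anti-pKAP1 donor, anti-KAP1 acceptor beads), 6 hr at 25C.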
ELG1 repair inh: blocks ELG1-dependent DNA repair in HEK293T cells; actives 2.3% (n = 330,000); Potency, µM (titrated, usually from 46.1 µM), without a hit: at the top dose activity change, negative = inhibition, usual class: inhibitors; HEK293T ELG1-luciferase reporter, luminescence, 16 h; DNA damage induced by 5-fluorouridine; note: % is set by controls: 0 for no effect and ±100 for the full control effect; nearly all actives have a fitted effect of over 55% in size
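In this reporter screen, reduction of luminescence relative to DMSO vehicle indicated activity. Compounds and 5-fluorouridine were added together to 2,000 cells per well, incubated for 16 hr at 37 °C, then developed with ONE-Glo.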
An asterisk follows results filed as active. Calls come from the whole dose curve; as a rule, active = well fitted curve in the direction sought with a large enough effect; inconclusive = small, poorly fitted or top-dose-only effect, or another doubt; inactive = no such curve, though single readings can be large; an effect the other way counts as inactive or inconclusive. Potency is the fitted concentration of half-maximal effect.

`COc1ccc(C2NC(=S)NC3=C2N2CCC3CC2)cc1` (stereo unspecified) gave p53 reactivator 0.0%, MCF10A rerep 1.3%, ELG1 genotoxic 3.8%, SW480 rerep -5.8%, A-T KAP1 phos 2.51µM* and ELG1 repair inh inconclusive.
For O=C(Nc1ccc(Nc2ccccc2)cc1)c1ccccc1F the results were p53 reactivator -12.3%, MCF10A rerep inconclusive, ELG1 genotoxic inconclusive, SW480 rerep 4.61µM*, A-T KAP1 phos 3.0% and ELG1 repair inh inconclusive.
For Cc1ccc(C(=O)N/N=C/c2ccc(-c3ccc(Br)cc3[N+](=O)[O-])o2)o1 the results were p53 reactivator -0.8%, MCF10A rerep 5.8µM*, ELG1 genotoxic -7.2%, SW480 rerep -2.7%, A-T KAP1 phos -1.1% and ELG1 repair inh inconclusive.
CNC(=O)c1c(NC(=O)c2ccc(S(=O)(=O)N3CCCCC3C)cc2)sc2c1CCN(C)C2 (stereo unspecified) was read as p53 reactivator -2.9%, MCF10A rerep 20.6µM*, ELG1 genotoxic -8.7%, SW480 rerep inconclusive, A-T KAP1 phos -3.6% and ELG1 repair inh inconclusive.
CCN1CCc2c(sc(NC(=O)c3ccc(C(=O)c4ccccc4)cc3)c2C(N)=O)C1 was read as p53 reactivator 17.3%, MCF10A rerep inconclusive, ELG1 genotoxic -8.2%, SW480 rerep 3.3%, A-T KAP1 phos -5.6% and ELG1 repair inh -19.3%.
For CN(C(=O)CO/N=C/c1ccc(Cl)cc1)c1ccccc1 the results were p53 reactivator -1.8%, MCF10A rerep 1.2%, ELG1 genotoxic -0.7%, SW480 rerep -4.3%, A-T KAP1 phos 2.1% and ELG1 repair inh -2.8%.
Screening COc1ccc(C(=O)/C=C/NCc2ccc(C)cc2)cc1 returned MCF10A rerep 13µM* and SW480 rerep 20.6µM*.
For O=C(CSc1nc(O)c(C2CCCCC2)c(=O)[nH]1)Nc1ccc(F)cc1 the results were p53 reactivator 0.7%, MCF10A rerep 2.1%, ELG1 genotoxic -3.2%, SW480 rerep -8.8%, A-T KAP1 phos 2.4% and ELG1 repair inh -1.1%.
`COc1ccccc1N(C)S(=O)(=O)c1ccc(C(=O)N(C)Cc2ccc(OC(F)F)cc2)cc1` gave p53 reactivator -1.5%, MCF10A rerep 16.8%, ELG1 genotoxic -9.5%, SW480 rerep inconclusive, A-T KAP1 phos 15.5% and ELG1 repair inh 16.4µM*.
Screening COc1cccc(OC)c1C(=O)Nc1ccc2c(c1)CCCN2S(=O)(=O)c1ccc(C)cc1 returned p53 reactivator -1.5%, MCF10A rerep 2.3%, ELG1 genotoxic -5.2%, SW480 rerep 1.1%, A-T KAP1 phos 8.4% and ELG1 repair inh 0.0%.
Screening Cc1ccc(C)c(NC(=O)Cn2ccn(-c3ccc4c(c3)OCO4)c(=O)c2=O)c1 returned p53 reactivator -5.3%, MCF10A rerep -0.1%, ELG1 genotoxic 3.4%, SW480 rerep -5.2%, A-T KAP1 phos -0.5% and ELG1 repair inh 0.0%.
Screening Fc1cccc(C2NN=C(c3ccccc3)S2)c1 (stereo unspecified) returned p53 reactivator inconclusive, MCF10A rerep -2.8%, ELG1 genotoxic 2.31µM*, SW480 rerep -6.7%, A-T KAP1 phos 10.0% and ELG1 repair inh inconclusive.
Screening CC(Oc1ccc(Cl)cc1Cl)C(=O)NCCCn1ccnc1 (stereo unspecified) returned p53 reactivator -1.6%, MCF10A rerep 16.4µM*, ELG1 genotoxic 0.1%, SW480 rerep -6.4%, A-T KAP1 phos 2.2% and ELG1 repair inh -21.7%.
Screening CN=c1scc(-c2ccccc2Br)n1/N=C/c1ccc[nH]1 returned p53 reactivator -5.3%, ELG1 genotoxic 0.461µM*, A-T KAP1 phos 30.4% and ELG1 repair inh inconclusive.
For CCNc1ccc(C(=O)N/N=C/c2c(C)nn(-c3ccccc3)c2N2CCCC2)cc1[N+](=O)[O-] the results were p53 reactivator -0.6%, MCF10A rerep 5.0%, ELG1 genotoxic -6.6%, SW480 rerep -1.6%, A-T KAP1 phos -0.6% and ELG1 repair inh 20.6µM*.
`CCn1c(SCC(=O)N2CCN(c3ccccc3)CC2)nc2c([nH]c3ccccc32)c1=O` gave p53 reactivator 15.2%, MCF10A rerep -17.7%, ELG1 genotoxic 1.8%, SW480 rerep -11.4%, A-T KAP1 phos 0.9% and ELG1 repair inh -2.9%.
COc1ccc(-c2cc(C(=O)NCCCN3CCCC3=O)c3ccccc3n2)cc1 was read as p53 reactivator -1.2%, MCF10A rerep 13.1%, ELG1 genotoxic -6.0%, SW480 rerep 0.6%, A-T KAP1 phos 7.0% and ELG1 repair inh inconclusive.
For Cc1ccc(C(=O)N/C(=C/c2ccco2)C(=O)N2CCOCC2)cc1 the results were p53 reactivator -0.9%, MCF10A rerep -1.0%, ELG1 genotoxic 5.2%, SW480 rerep -3.5%, A-T KAP1 phos -0.5% and ELG1 repair inh 9.2%.
Screening O=C(O)c1cccc(Sc2cc(Cl)ccc2C(=O)O)c1 returned p53 reactivator 8.8%, MCF10A rerep 9.0%, ELG1 genotoxic 4.9%, SW480 rerep -17.0%, A-T KAP1 phos 0.7% and ELG1 repair inh inconclusive.
COc1cc(NCc2ccccc2)c2ncn(C(C)C)c2c1 was read as p53 reactivator -7.2%, MCF10A rerep -3.6%, ELG1 genotoxic 3.5%, SW480 rerep inconclusive, A-T KAP1 phos 5.3% and ELG1 repair inh -7.0%.
Screening CC(=O)c1cccc(NC(=O)CCCOc2ccc(C)cc2)c1 returned p53 reactivator -0.6%, MCF10A rerep 14.4%, ELG1 genotoxic -1.7%, SW480 rerep -1.2%, A-T KAP1 phos 7.8% and ELG1 repair inh -0.3%.
`CCCNC(=O)c1cc2c3ccccc3n(C)c2s1` gave p53 reactivator 1.6%, MCF10A rerep 0.2%, ELG1 genotoxic 1.5%, SW480 rerep 5.3%, A-T KAP1 phos -3.2% and ELG1 repair inh inconclusive.
Screening CCN1CCc2c(sc(NC(=O)C3COc4ccccc4O3)c2C(N)=O)C1 (stereo unspecified) returned p53 reactivator inconclusive, MCF10A rerep 3.8%, ELG1 genotoxic 18.3µM*, SW480 rerep inconclusive, A-T KAP1 phos -2.3% and ELG1 repair inh inconclusive.
Screening CCN(CC)C1=NS(=O)(=O)c2cc([N+](=O)[O-])ccc21 returned p53 reactivator 4.0%, MCF10A rerep inconclusive, ELG1 genotoxic -2.2%, SW480 rerep 11.6µM*, A-T KAP1 phos 2.7% and ELG1 repair inh -17.5%.
`CCN(CC)c1ccc2cc(C=O)c(=O)oc2c1` gave MCF10A rerep 11.6µM* and SW480 rerep inconclusive.
